Source: PubChem BioAssay (National Center for Advancing Translational Sciences (NCATS))
Tb PYK inh – qHTS of Trypanosoma Brucei Inhibitors. pyruvate kinase (Trypanosoma brucei), Q57TT1. TbPYK enzyme, Kinase-Glo Plus ATP luminescence, 45 min. Potency, µM (doses to about 76.8 µM), for inactives: at the highest dose activity, negative = inhibition, usual class: inhibitors. actives 0.12% (n = 410,000). AID 624173, 2012; note: potency is the fitted concentration of half-maximal effect; % is set by controls: 0 for no effect and ±100 for the full control effect; nearly all actives have a fitted effect of over 50% in size
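ADP (130 uM final) triggers the TbPYK reaction after compound addition; incubation is 45 min at room temperature. Kinase-Glo Plus is then added and luminescence imaged. Normalized data are fitted to concentration-effect curves.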
RE007 growth inh – qHTS Assay for Inhibitors of the HIV-1 protein Vpr; S. pombe RE007 Vpr strain, BacTiter-Glo ATP luminescence, 24 h; Potency, µM (doses to about 92.2 µM), without a hit: at the highest dose activity change, negative = less growth, usual class: inhibitors; actives 0.21% (n = 360,000); AID 651644, 2012; active = well fitted falling curve with a large enough effect; inconclusive = small, poorly fitted or top-dose-only effect; inactive = no such curve, though single readings can be large or run the other way; note: potency is the fitted concentration of half-maximal effect; % is set by controls: 0 for no effect and ±100 for the full control effect; nearly all actives have a fitted effect of over 50% in size
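Fission yeast strain RE007, carrying one chromosomally integrated HIV-1 vpr copy, was seeded at OD 0.01 in PMG+AL medium with 23 nL pinned compound. After 24 h at 30 °C and 99% humidity, viability was read by BacTiter-Glo luminescence.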
LmPK inh – qHTS Assay for Inhibitors of Leishmania Mexicana Pyruvate Kinase (LmPK) | purified LmPK, Kinase-Glo ATP luminescence, 1 h | actives 0.37% (n = 290,000) | Q27686 | Potency, µM (top dose mostly 57.5 µM), without a hit: at the highest dose activity change, negative = inhibition, hits mostly inhibitors | AID 1721, 2009; note: potency is the fitted concentration of half-maximal effect; % is set by controls: 0 for no effect and ±100 for the full control effect
Target sequence (Q27686 whole entry, looked up): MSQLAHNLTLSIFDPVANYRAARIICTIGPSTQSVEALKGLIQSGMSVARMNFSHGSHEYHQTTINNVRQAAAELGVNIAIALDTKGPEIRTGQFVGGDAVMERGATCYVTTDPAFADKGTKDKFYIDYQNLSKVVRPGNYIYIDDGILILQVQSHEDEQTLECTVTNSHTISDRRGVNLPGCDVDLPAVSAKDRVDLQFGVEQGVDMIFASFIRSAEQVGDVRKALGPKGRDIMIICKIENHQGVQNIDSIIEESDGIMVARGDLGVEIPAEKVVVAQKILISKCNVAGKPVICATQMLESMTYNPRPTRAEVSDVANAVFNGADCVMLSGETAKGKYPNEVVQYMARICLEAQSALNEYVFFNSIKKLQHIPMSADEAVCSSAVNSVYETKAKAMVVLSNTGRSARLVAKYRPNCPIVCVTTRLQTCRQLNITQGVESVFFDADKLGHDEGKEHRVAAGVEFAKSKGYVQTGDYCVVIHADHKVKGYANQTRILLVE
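In 50 mM imidazole pH 7.2 with 7 mM MgCl2, LmPK (0.1 nM) turned over PEP (0.5 mM) and ADP (0.1 mM) for 1 h at room temperature. Luciferase read-out of ATP.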
AMA1 RON2 block – qHTS for Inhibitors of AMA1-RON; Towards Development of Antimalarial Drug Lead: Primary Screen; AlphaScreen AMA1-biotinylated RON2 peptide binding; Potency, µM (titrated, usually from 58.2 µM), without a hit: at the highest dose activity change, negative = inhibition, usual class: inhibitors; AID 720542, 2013; Plasmodium falciparum AMA1 (3D7) - RON2 peptide interaction; actives 0.2% (n = 360,000);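 note: potency is the fitted concentration of half-maximal effect; 0% = vehicle wells and -100% = peptide control; nearly all actives have a fitted effect of over 45% in size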
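AMA1 (3D7) with his tag at 25 nM final met compounds first, then biotinylated RON2 peptide at 25 nM; detection used donor plus acceptor beads, 10 µg/mL apiece, read by AlphaScreen after 30 min at room temperature.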
LmPK inh confirm – Confirmation Assay for Inhibitors of Leishmania Mexicana Pyruvate Kinase (LmPK); shares compounds with LmPK inh; purified LmPK, Kinase-Glo ATP luminescence, 1 h; Potency, µM (highest dose often 57.5 µM), for the others: top-dose activity change, negative = inhibition, most hits filed as inhibitors; actives 40% (n = 150);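 active = compounds giving a full or partial concentration-response curve, as inhibitors or activators; inconclusive = weak, top-dose-only or unclear curve responses; inactive = no response at any tested dose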
Numbers without * were called inactive. Rows were chosen to be rich in hits. Some 0.68% of all compounds tested hit in one or more screens of this group. Unless noted, calls come from the whole dose curve; as a rule, active = well fitted curve in the direction sought with a large enough effect; inconclusive = small, poorly fitted or top-dose-only effect, or another doubt; inactive = no such curve, though single readings can be large; an effect the other way counts as inactive or inconclusive.

Screening Brc1ccc(N=Nc2ccc3ccccc3n2)cc1 returned Tb PYK inh inconclusive, RE007 growth inh -1%, LmPK inh 6.3µM*, AMA1 RON2 block inconclusive and LmPK inh confirm 8.2µM*.
`Cc1ccc(Cn2cccc(NC(=O)NC3CCCCC3)c2=O)cc1` gave Tb PYK inh -2%, RE007 growth inh 20%, LmPK inh 5%, AMA1 RON2 block -5% and LmPK inh confirm -1%.
For Cc1ccccc1-c1nc(-c2ccccn2)no1 the results were Tb PYK inh inconclusive, RE007 growth inh inconclusive, LmPK inh 2.5µM*, AMA1 RON2 block 19% and LmPK inh confirm 12µM*.
Screening CCN(CC)CCOC(=O)c1ccc(NC(=O)C2(c3ccccc3)CCCC2)cc1 returned Tb PYK inh 2%, RE007 growth inh -16%, LmPK inh 3% and AMA1 RON2 block 13%.
For CC(=NNC(=S)N1CC2CCC(CC2)C1)c1ccccn1 the results were Tb PYK inh -27%, RE007 growth inh -9% and AMA1 RON2 block 97%.
For O=[N+]([O-])c1ccc(NC(=S)N2CCOCC2)cc1 the results were Tb PYK inh 0%, RE007 growth inh 19%, LmPK inh 1% and AMA1 RON2 block 0%.
Screening COc1cc(C2CC(=O)Oc3c(C(CCN4CCCC(C)C4)c4ccc(N(C)C)cc4)c(OC)cc(OC)c32)cc(OC)c1OC (stereo not given) returned Tb PYK inh 2%, RE007 growth inh 5%, LmPK inh 6% and AMA1 RON2 block -27%.
Cc1cccc(CSc2nc3ccncc3n2CC(=O)Nc2cc(C)cc(C)c2)c1 was read as Tb PYK inh 2%, RE007 growth inh 22%, LmPK inh -1% and AMA1 RON2 block -5%.
Cn1c(-c2ccc(Br)o2)nc2ccccc21 was read as Tb PYK inh inconclusive, RE007 growth inh inconclusive, LmPK inh 7.9µM*, AMA1 RON2 block -10% and LmPK inh confirm 21µM*.
COc1ccc(NC(=O)c2[nH]c(C)c(C(C)=O)c2C)cc1S(=O)(=O)N1CCOCC1 was read as Tb PYK inh -1%, RE007 growth inh 12%, LmPK inh 4% and AMA1 RON2 block 28%.
Screening Cc1c(C(=O)NC(=S)Nc2ccc(NC(=O)c3cccs3)cc2)oc2ccccc12 returned Tb PYK inh -2%, RE007 growth inh 0%, LmPK inh 7.1µM*, AMA1 RON2 block 0% and LmPK inh confirm -13%.
Screening COc1ccc(-c2cn3cc(C)ccc3n2)cc1F returned Tb PYK inh 6%, RE007 growth inh -28%, LmPK inh -27% and AMA1 RON2 block -2%.
`CCCOC(=O)c1cc(-c2ccc(/C=C3/C(=O)N(C)C(=O)C(C#N)=C3C)o2)ccc1Cl` gave Tb PYK inh -18%, RE007 growth inh 2% and AMA1 RON2 block 0%.
`COC(=O)COc1ccc(/C=C2/SC(=O)N(CC(=O)N3CCCC3)C2=O)cc1Br` gave Tb PYK inh 0%, RE007 growth inh -4%, LmPK inh -5%, AMA1 RON2 block 14% and LmPK inh confirm 4%.
CC(C)OCCCn1c(=S)[nH]c2ncccc2c1=O was read as Tb PYK inh -11%, RE007 growth inh 9%, LmPK inh 1% and AMA1 RON2 block 14%.
For CN(c1ccc(C(=O)N2CCCCCC2)cc1)S(=O)(=O)c1ccc(Cl)cc1 the results were Tb PYK inh 3%, RE007 growth inh 3%, LmPK inh -1% and AMA1 RON2 block 0%.
For COc1ccc(N=Nc2n(C)c3ccccc3[n+]2C)cc1 the results were LmPK inh 1.4µM* and LmPK inh confirm 13µM*.
`O=C(COC(=O)CC1CC2CCC1C2)NC(=O)NCc1ccco1` (stereo not given) gave Tb PYK inh -4%, RE007 growth inh 4%, LmPK inh 9% and AMA1 RON2 block -11%.
`C[C@@H]1CCCCO[C@@H](CN(C)S(=O)(=O)c2ccc(Cl)cc2)[C@@H](C)CN([C@H](C)CO)C(=O)c2cc(N(C)C)ccc2O1` gave Tb PYK inh -1%, RE007 growth inh -13% and AMA1 RON2 block 0%.
For COc1cc(Cl)c(C)cc1NC(=O)COC(=O)c1cc[n+]([O-])cc1 the results were Tb PYK inh 2%, RE007 growth inh 19%, LmPK inh 2.8µM*, AMA1 RON2 block 5% and LmPK inh confirm 3%.
Screening COc1ccc(N2CC(C(=O)OCC(=O)c3cccc(OC)c3)CC2=O)cc1 (stereo not given) returned Tb PYK inh 0%, RE007 growth inh 8%, LmPK inh 10% and AMA1 RON2 block -11%.
CN(C)c1nc2c(c(N)nn2-c2ccc(Cl)cc2)c(=O)o1 was read as Tb PYK inh -4%, RE007 growth inh 0%, LmPK inh 0%, AMA1 RON2 block -1% and LmPK inh confirm 5%.
Screening O=c1c2ccccc2[se]n1-c1ccccc1 returned Tb PYK inh 8.9µM*, RE007 growth inh -21%, LmPK inh 22µM*, AMA1 RON2 block 10% and LmPK inh confirm 13µM*.
For COc1ccc(S(=O)(=O)N2CCCCC2)cc1NC(=O)CSc1nccn1C the results were Tb PYK inh 7%, RE007 growth inh -20%, LmPK inh 0% and AMA1 RON2 block 1%.
For COc1ccc(NC(=S)NNC(=O)c2ccco2)c(OC)c1 the results were Tb PYK inh -5%, RE007 growth inh 18% and AMA1 RON2 block 115%.
For COc1ccc(-c2nc(-c3ccccn3)no2)cc1 the results were Tb PYK inh inconclusive, RE007 growth inh inconclusive, LmPK inh 1.6µM*, AMA1 RON2 block 13% and LmPK inh confirm 6.5µM*.
For Cc1cccc(NC(=O)c2oc3ccc(S(=O)(=O)N4CCCCC4)cc3c2C)c1C the results were Tb PYK inh 6%.
`CCN1C(=O)C2(SC(NC(C)=O)=NN2C(C)=O)c2cc(C)ccc21` (stereo not given) gave Tb PYK inh 4%, RE007 growth inh -6%, LmPK inh -2%, AMA1 RON2 block 6% and LmPK inh confirm 2%.
Screening Oc1ccc(O)c2c1C1c3ccccc3C2c2ccccc21 returned LmPK inh 2.2µM* and LmPK inh confirm -8%.
`Cn1cc(Cl)c(C(=O)Nc2nc3ccccc3s2)n1` gave Tb PYK inh -10%, RE007 growth inh -29%, LmPK inh 7.9µM*, AMA1 RON2 block -6% and LmPK inh confirm inconclusive.
For Cn1c2nc3ccccc3c-2nc2ccccc21 the results were Tb PYK inh -15%, RE007 growth inh -24% and AMA1 RON2 block -9%.
